This is an account of results in PubChem BioAssay (NCATS).

The nature of assay [1]: Nrf2 qHTS screen for inhibitors: Validation (AID 493153; active means well fitted inhibition curve with a large enough effect in the main read-out, with a control signal flat, not every such curve was filed as active). Particulars: Potency: luciferase luminescence; viability change: measured here: cytotoxicity max response. The essentials: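 A549 cells carrying ARE-firefly luciferase reporter, 5000 cells/well in 5% FBS OPTI-MEM, treated with compound over a concentration series for 18-24 h at 37 C. Luciferase luminescence gave Nrf2 activity; CellTiter-Fluor fluorescence gave viability.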
(In qHTS, concentration-response curves come from the screen itself.)

A short description of assay [2]: qHTS for Inhibitors of Cell Surface uPA Generation: Validation Assay (AID 493164). Further: 0% is about no effect. A digest of the protocol: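 RAW 264.7 cells (4000/well) were plated overnight, then exposed for 18 h at 37 C, 5% CO2 to compounds in a 7-point 1:5 titration (2.45 nM–38.3 uM final). Intracellular ATP was read by ATP-Lite luminescence.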
Assay [3] concerns the target Galactokinase (Homo sapiens) (UniProt P51570). The assay can be described thus: qHTS Validation Assay for Inhibitors of Human Galactokinase (GALK) (AID 493189). Further: 0% is about no effect. A digest of the protocol: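 GALK (5 nM) with 35 uM ATP and 100 uM galactose in HEPES pH 8.0 with MgCl2, NaCl, DTT and BSA. Reaction ran 1 h at room temperature. Residual ATP read by Kinase-Glo Plus luminescence.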

Assay [4] concerns the target Peptidyl-prolyl cis-trans isomerase NIMA-interacting 1 (Homo sapiens) (UniProt Q13526). Description: qHTS Validation Assay to Find Inhibitors of Pin1 (AID 504536; active means well fitted inhibition curve with a large enough effect in the polarisation, with a control signal flat, not every such curve was filed as active; the % refers to the polarisation;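 further: 0% = full Pin1 enzyme wells and -100% = no-enzyme wells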). The essentials:
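Fluorescence polarization competition: compounds (titration) displace HiFluor-488-labeled Pin1-1b peptide from Pin1 (0.3 uM final) in pH 7.5 HEPES buffer with DTT, 10 min at room temperature; %Activity normalized to no-enzyme wells, curves fitted.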

The target of assay [5] is Phosphoglycerate kinase, glycosomal (Trypanosoma brucei brucei) (UniProt P07378). Description: qHTS Validation Assay to Find Inhibitors of Phosphoglycerate Kinase (AID 504547).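 Further: control wells lack PGK and mark full inhibition.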 A digest of the protocol: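 Substrate/PGK mix plus compound; reaction started with GAPDH (100nM final) to form 1,3-BPG; 60 min RT; Kinase-Glo Plus 10 min; luminescence. TEA 100mM pH 7.6, MgCl2 5mM, Tween-20 0.01%.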

The target in assay [6] is phosphoglycerate mutase (Leishmania major) (UniProt Q4Q090). The assay can be described thus: qHTS Validation Assay to Find Inhibitors of Phosphoglycerate Mutase (AID 504548). Further: series mostly up to about 58 µM; on the % scale 0 is the no-effect control and ±100 the full control effect. The essentials:
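Luminescent end-point read-out via Kinase-GloPlus after a 10-minute development. Reaction: 1.25nM Leishmania major PGAM with substrate and compound, 45 minutes at room temperature in TEA buffer (pH 7.6) with MgCl2 and Tween-20.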

Assay [7] in a line: Inducers of the Endoplasmic Reticulum Stress Response (ERSR) in human glioma: Validation (AID 504836). Further: 0% is about no effect. A digest of the protocol:
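Stably transfected U87-MG human glioma cells carrying a GRP78-based luminescent sensor were seeded at 1000 cells/well, pin-dosed with compounds and incubated 16 h. Luciferase reagent was then added, and end-point luminescence was read after 10 min at room temperature.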

The nature of assay [8]: qHTS for Inhibitors of ATXN expression: Validation of Cytotoxic Assay (AID 588349). Further: on the % scale 0 is the no-effect control and ±100 the full control effect. The essentials: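 HEK293 cells treated with titrated compound for 72 hr at 37 degrees C; viability read as intracellular ATP by CellTiter Glo luminescence.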
The target in assay [9] is Ubiquitin carboxyl-terminal hydrolase 1 (Homo sapiens) (UniProt O94782). Description: Inhibitors of USP1/UAF1: Pilot qHTS (AID 504865).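 Further: rhodamine fluorescence freed from ubiquitin-rhodamine substrate followed over time; top concentration of the series differs between compounds; on the % scale 0 is the no-effect control and ±100 the full control effect; nearly all actives have a fitted effect of over 35% in size.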 The essentials: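 USP1/UAF1 complex at 1 nM preincubated 15 min at room temperature with compound, then Ub-Rho substrate added at 150 nM final. Fluorescence (480/540 nm) read kinetically in 50 mM HEPES pH 7.8, 0.5 mM EDTA, 1 mM TCEP, 0.1 mg/ml BSA, 0.01% Tween-20.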

Assay [10] deals with DNA dC->dU-editing enzyme APOBEC-3G (Homo sapiens) (UniProt Q9HC16). The assay can be described thus: qHTS for inhibitors of Vif-A3G interactions: Validation (AID 588379). Further: 0% is about no effect. The essentials: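 HeLa cells stably expressing Vif and A3G-eYFP, 700 cells/well, incubated overnight at 37 deg C, then exposed to compound overnight at 37 deg C. Inhibition of Vif-mediated degradation read as increased yellow fluorescence (Ex 488/Em 500-530) by laser-scanning cytometry.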

The target of assay [11] is Bile acid receptor (Homo sapiens) (UniProt Q96RI1). The assay can be described thus: qHTS assay for small molecule agonists of farnesoid X receptor signaling (AID 588527; calls by dose curve;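 further: series mostly up to about 77 µM; 0% = vehicle basal and 100% = reference agonist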). Particulars: HEK293T FXR-UAS-bla, beta-lactamase ratio, 16 h; stronger effect = higher value. The essentials: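 Read-out: beta-lactamase reporter fluorescence with CCF4 substrate in GeneBLAzer FXR-UAS-bla HEK293T cells, after 16 h compound exposure at 37 C. Response scaled between DMSO basal (0%) and chenodeoxycholic acid at 100 uM (100%).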

Assay [12] has as its target Glucocorticoid receptor (Homo sapiens) (UniProt P04150). Description: qHTS assay for small molecule agonists of glucocorticoid receptor signaling (AID 588532; active means well fitted curve in the direction sought with a large enough effect in the signal ratio, with a control signal flat; the % refers to the signal ratio;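 further: 100% = dexamethasone at 0.1 µM and 0% = DMSO only wells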). The following applies: HeLa MMTV-bla, beta-lactamase ratio, agonist, 18 h; stronger effect = higher value; percent of dexamethasone control, DMSO zero. The essentials:
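MMTV-bla HeLa, beta-lactamase reporter; medium with 1% charcoal/dextran-stripped FBS; cpds up to 92 uM, 18 h, 37 C; CCF4 readout 460/530 nm; Hill fit → EC50, efficacy vs 0.1 uM dexamethasone = 100%.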

Assay [13] has as its target Estrogen receptor (Homo sapiens) (UniProt P03372). The assay can be described thus: qHTS assay for small molecule agonists of estrogen receptor alpha signaling (AID 588514; calls by dose curve;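 further: 0% = vehicle only and 100% = reference agonist; nearly all actives have a fitted effect of over 70% in size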). A digest of the protocol: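 ER-alpha-UAS-bla GripTite HEK293 cells, 5000/well in 2% charcoal/dextran-stripped FBS medium, treated with compound titrations 18 h at 37 C. CCF4 beta-lactamase read by fluorescence after 2 h RT; normalised to 20 nM 17-beta-estradiol (100%) and DMSO (0%), Hill fit for EC50 and efficacy.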

Assay [14] concerns the target Glucocorticoid receptor (Homo sapiens) (UniProt P04150). The assay can be described thus: qHTS assay for small molecule antagonists of glucocorticoid receptor signaling (AID 588533; active means well fitted inhibition curve with a large enough effect in the signal ratio, with a control signal flat, not every such curve was filed as active; the % refers to the signal ratio;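 further: cells stimulated with 2 nM dexamethasone as agonist; on the % scale 0 is the no-effect control and ±100 the full control effect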). A digest of the protocol:
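Antagonist-mode qHTS: compound titrations added to GRE-bla HeLa cells, then dexamethasone 2 nM final; 18 h, 37 C. CCF4 FRET fluorescence normalized to dexamethasone and DMSO; IC50 from Hill fit.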

The target of assay [15] is Estrogen receptor (Homo sapiens) (UniProt P03372). The assay can be described thus: qHTS assay for small molecule antagonists of estrogen receptor alpha signaling (AID 588513; active means well fitted curve in the direction sought with a large enough effect in the signal ratio, with a control signal flat, not every such curve was filed as active; the % refers to the signal ratio; further: on the % scale 0 is the no-effect control and ±100 the full control effect). A digest of the protocol:
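ER-alpha-UAS-bla GripTite HEK 293 cells in 2% charcoal/dextran-treated FBS medium; compounds titrated (1:2, duplicate), then stimulated with 0.5 nM 17-beta-estradiol for 18 h at 37C. CCF4 beta-lactamase fluorescence; Hill-fit IC50 and efficacy.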

In assay [16] the target is Androgen receptor (Homo sapiens) (UniProt P10275). The assay can be described thus: qHTS assay for small molecule agonists of androgen receptor signaling (AID 588515; active means well fitted curve in the direction sought with a large enough effect in the signal ratio, with a control signal flat; the % refers to the signal ratio; further: on the % scale 0 is the no-effect control and ±100 the full control effect). Particulars: AR-UAS-bla HEK293, beta-lactamase ratio, agonist 16 h; stronger effect = higher value. A digest of the protocol: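 EC50 and efficacy came from Hill fits of titrations (up to 92 uM) normalized to 30 nM R1881 as 100% and DMSO as 0%. Compound exposure was 16 h at 37 C on AR-UAS-bla HEK293 cells, with a 405/460/530 nm CCF4 fluorescence read.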

Assay [17] shares this target. The assay can be described thus: qHTS assay for small molecule antagonists of androgen receptor signaling (AID 588516; active means well fitted curve in the direction sought with a large enough effect in the signal ratio, with a control signal flat, not every such curve was filed as active; the % refers to the signal ratio; further: on the % scale 0 is the no-effect control and ±100 the full control effect). A digest of the protocol:
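AR-UAS-bla GripTite HEK 293 cells (2000/well) treated with compound titrations plus 10 nM R1881 for 16 h at 37C. Beta-lactamase read by CCF4 FRET (460/530 nm); IC50 from Hill fits, normalized to R1881 and DMSO control wells.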

The target of assay [18] is Peroxisome proliferator-activated receptor delta (Homo sapiens) (UniProt Q03181). The assay can be described thus: qHTS assay for small molecule agonists of peroxisome proliferator-activated receptor delta signaling (AID 588534; calls by dose curve;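 further: 0% = DMSO basal wells and 100% = positive control agonist at 10 µM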). A digest of the protocol:
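Cells carrying a PPAR-delta beta-lactamase reporter were treated with compounds for 18 h at 37 °C in agonist mode. CCF4 fluorescence was read after 2 h; EC50 and efficacy from Hill fits.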

The nature of assay [19]: qHTS assay for small molecule antagonists of peroxisome proliferator-activated receptor delta signaling (AID 588535).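 Further: cells co-treated with a PPAR-delta agonist as stimulator during compound exposure.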 Particulars: HEK293T PPARd-UAS-bla, beta-lactamase FRET ratio, 18 h; 460 nm channel. A digest of the protocol: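 Reporter: UAS-bla under PPAR-delta response element, HEK293T host. Medium: 2% charcoal/dextran FBS. Dosing: titration, 18 hrs, 37 C. Detection: CCF4, 2 hrs RT, 405 ex/460 and 530 em.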

Structures are written as SMILES. Inconclusive results are not listed. Calls of active or inactive are those of the source. Unless noted, the call rests on the fitted dose curve; in most records, active means well fitted curve in the direction sought with a large enough effect; inconclusive means small, poorly fitted or top-dose-only effect, or another doubt; inactive means no such curve, though single readings can be large; an effect the other way counts as inactive or inconclusive.

phosphoglycerate mutase (Leishmania major), sequence (Q4Q090 1-553): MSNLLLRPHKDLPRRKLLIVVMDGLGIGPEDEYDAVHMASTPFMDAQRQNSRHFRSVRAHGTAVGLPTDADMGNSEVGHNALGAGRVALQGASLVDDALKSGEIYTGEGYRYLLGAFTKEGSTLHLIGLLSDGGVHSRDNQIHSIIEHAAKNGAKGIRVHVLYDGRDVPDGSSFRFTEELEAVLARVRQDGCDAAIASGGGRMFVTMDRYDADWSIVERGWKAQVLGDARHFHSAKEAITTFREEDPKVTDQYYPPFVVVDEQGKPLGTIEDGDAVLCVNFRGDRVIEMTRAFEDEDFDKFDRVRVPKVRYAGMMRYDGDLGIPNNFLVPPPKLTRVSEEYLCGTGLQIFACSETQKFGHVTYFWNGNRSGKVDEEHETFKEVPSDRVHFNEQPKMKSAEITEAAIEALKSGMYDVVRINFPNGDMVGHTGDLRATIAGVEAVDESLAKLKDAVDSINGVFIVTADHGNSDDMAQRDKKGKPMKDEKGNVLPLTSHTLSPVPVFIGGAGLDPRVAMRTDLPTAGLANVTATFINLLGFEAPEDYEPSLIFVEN
DNA dC->dU-editing enzyme APOBEC-3G (Homo sapiens), sequence (Q9HC16 whole entry, looked up): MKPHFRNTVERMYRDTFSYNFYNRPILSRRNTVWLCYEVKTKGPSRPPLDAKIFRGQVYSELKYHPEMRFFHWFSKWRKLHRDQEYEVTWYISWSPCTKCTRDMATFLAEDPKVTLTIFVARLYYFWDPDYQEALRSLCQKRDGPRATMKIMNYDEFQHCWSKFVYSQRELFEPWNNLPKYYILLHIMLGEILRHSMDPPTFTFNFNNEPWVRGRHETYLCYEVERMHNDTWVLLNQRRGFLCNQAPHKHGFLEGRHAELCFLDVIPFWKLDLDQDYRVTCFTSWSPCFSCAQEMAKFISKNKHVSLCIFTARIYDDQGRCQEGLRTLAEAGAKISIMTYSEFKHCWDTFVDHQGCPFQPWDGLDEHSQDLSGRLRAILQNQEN
Phosphoglycerate kinase, glycosomal (Trypanosoma brucei brucei), sequence (P07378 whole entry, looked up): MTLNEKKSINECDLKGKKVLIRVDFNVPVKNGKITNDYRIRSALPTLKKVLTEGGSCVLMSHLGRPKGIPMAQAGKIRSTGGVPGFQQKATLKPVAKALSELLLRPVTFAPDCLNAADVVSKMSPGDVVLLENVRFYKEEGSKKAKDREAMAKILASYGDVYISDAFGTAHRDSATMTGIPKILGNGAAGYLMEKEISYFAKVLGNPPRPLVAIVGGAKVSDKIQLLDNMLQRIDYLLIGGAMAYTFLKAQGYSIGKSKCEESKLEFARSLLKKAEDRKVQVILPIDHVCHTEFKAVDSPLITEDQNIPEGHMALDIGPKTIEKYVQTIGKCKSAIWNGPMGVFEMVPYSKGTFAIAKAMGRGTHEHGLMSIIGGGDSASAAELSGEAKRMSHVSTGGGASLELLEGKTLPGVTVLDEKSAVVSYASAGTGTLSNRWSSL
Peptidyl-prolyl cis-trans isomerase NIMA-interacting 1 (Homo sapiens), sequence (Q13526 whole entry, looked up): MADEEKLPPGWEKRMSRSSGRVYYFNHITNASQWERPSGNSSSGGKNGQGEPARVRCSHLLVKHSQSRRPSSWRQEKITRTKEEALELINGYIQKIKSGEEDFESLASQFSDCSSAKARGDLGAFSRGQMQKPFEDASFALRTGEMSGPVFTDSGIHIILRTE
Estrogen receptor (Homo sapiens), sequence (P03372 whole entry, looked up): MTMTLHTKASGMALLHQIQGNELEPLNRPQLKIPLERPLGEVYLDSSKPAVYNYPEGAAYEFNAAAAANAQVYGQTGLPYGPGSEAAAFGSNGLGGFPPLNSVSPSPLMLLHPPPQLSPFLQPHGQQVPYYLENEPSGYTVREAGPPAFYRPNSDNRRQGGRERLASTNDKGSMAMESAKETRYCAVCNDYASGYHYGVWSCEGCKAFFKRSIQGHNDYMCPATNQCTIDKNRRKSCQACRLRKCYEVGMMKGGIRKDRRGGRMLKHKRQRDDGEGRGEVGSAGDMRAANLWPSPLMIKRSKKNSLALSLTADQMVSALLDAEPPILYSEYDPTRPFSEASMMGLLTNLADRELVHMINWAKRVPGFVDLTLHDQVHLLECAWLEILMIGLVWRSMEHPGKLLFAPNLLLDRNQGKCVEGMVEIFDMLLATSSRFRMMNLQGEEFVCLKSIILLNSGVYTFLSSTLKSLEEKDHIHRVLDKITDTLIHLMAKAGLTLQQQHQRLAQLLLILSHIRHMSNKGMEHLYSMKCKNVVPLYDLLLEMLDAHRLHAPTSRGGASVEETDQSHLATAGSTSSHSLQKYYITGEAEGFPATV
Ubiquitin carboxyl-terminal hydrolase 1 (Homo sapiens), sequence (O94782 whole entry, looked up): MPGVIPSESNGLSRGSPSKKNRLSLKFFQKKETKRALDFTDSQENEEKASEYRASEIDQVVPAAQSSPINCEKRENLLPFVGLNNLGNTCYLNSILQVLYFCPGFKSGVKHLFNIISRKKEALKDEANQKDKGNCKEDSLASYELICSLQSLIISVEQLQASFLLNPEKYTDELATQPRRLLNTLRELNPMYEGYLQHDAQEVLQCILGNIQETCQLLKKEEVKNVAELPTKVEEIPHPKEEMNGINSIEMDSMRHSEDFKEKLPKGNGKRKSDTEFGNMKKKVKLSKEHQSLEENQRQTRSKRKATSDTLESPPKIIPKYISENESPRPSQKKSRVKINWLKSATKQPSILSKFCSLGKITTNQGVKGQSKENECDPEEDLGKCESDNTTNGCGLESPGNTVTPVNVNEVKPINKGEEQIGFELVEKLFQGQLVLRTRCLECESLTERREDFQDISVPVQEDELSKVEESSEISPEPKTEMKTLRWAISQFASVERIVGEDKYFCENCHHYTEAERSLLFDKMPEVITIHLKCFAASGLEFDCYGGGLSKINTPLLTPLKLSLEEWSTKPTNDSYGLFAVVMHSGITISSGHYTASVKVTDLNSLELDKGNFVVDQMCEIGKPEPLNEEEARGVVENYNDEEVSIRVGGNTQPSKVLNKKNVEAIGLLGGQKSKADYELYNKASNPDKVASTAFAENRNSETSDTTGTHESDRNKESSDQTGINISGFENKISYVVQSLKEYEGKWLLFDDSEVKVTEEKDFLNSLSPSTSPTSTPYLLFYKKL
Glucocorticoid receptor (Homo sapiens), sequence (P04150 whole entry, looked up): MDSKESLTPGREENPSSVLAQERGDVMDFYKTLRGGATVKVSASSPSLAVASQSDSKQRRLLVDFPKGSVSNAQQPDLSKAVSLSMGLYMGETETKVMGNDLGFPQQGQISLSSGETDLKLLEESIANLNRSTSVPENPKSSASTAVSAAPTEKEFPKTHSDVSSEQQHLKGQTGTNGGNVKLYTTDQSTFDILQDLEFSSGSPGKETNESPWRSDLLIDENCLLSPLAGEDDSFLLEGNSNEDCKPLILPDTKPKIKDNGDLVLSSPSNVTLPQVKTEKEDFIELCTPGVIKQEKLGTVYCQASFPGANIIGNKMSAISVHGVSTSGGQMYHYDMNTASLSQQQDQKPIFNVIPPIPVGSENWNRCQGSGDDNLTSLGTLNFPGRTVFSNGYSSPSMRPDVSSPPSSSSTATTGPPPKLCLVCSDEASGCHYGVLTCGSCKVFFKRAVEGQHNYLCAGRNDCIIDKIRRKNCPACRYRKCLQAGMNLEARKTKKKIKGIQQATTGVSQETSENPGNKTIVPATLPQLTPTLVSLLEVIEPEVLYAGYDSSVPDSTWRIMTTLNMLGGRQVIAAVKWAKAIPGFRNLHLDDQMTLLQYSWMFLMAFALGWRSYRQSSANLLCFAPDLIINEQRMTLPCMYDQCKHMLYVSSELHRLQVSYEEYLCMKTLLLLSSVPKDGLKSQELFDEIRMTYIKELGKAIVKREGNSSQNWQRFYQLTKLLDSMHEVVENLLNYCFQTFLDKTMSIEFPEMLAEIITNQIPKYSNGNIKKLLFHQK
Galactokinase (Homo sapiens), sequence (P51570 whole entry, looked up): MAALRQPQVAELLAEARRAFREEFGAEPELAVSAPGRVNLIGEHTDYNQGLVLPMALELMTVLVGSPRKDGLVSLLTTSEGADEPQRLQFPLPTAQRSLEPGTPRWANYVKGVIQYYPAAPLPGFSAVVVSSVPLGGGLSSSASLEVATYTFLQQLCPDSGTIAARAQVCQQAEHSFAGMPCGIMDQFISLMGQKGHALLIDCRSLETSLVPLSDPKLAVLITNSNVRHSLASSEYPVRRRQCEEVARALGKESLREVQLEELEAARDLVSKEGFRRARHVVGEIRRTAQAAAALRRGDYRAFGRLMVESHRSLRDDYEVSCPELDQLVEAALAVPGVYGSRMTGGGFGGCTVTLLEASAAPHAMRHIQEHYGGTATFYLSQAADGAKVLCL
Bile acid receptor (Homo sapiens), sequence (Q96RI1 whole entry, looked up): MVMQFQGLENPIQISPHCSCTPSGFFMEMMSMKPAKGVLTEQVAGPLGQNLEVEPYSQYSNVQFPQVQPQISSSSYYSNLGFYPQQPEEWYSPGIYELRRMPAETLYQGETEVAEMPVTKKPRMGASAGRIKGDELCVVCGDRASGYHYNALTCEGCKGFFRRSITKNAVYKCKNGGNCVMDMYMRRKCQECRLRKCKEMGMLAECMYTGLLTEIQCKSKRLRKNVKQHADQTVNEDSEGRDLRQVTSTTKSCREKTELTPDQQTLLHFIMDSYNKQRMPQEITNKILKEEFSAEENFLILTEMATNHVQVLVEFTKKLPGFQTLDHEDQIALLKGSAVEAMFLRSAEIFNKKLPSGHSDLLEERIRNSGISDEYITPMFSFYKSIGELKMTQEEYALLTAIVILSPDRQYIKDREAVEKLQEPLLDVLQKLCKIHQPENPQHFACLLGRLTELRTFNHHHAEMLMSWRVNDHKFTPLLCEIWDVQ

For the compound `NCC(O)c1ccc(O)cc1` (centres undefined), the Potency result in assay [1], in [4], in [5] and in [8] was “inactive” each time. Further, the viability change in assay [1] was 0.943%. Moreover, the compound was classed as inactive in assay [2], in assay [3], in assay [6] and in assay [7].
As for `CCCN1CCC[C@@H]2Cc3nc(N)ncc3C[C@H]21`, the Potency entry in assay [1], in assay [4], in [5], in assay [9] and in assay [8] was “inactive” in each case. For the same compound, the viability change in [1] was found to be 1.56%. The compound was classed as inactive in assay [2], in assay [3], in [6] and in assay [7].
On to `COc1ccc(C(CN(C)C)C2(O)CCCCC2)cc1` (centres undefined), for which the Potency result in assay [1], in assay [4], in assay [5], in assay [9] and in assay [8] was “inactive” throughout. The viability change in assay [1] worked out at 3.45%. Also, the compound was classed as inactive in [2], in assay [6] and in assay [7].
For `C=C(C)[C@H]1Cc2c(ccc3c2O[C@@H]2COc4cc(OC)c(OC)cc4[C@@H]2C3=O)O1`, the compound was classed as inactive in assay [2], in assay [3], in assay [6] and in [10]. The Potency entry in assay [4] and in assay [5] was “inactive” each time. Besides, the activation was -1.33% (inactive) in [11] and -11.8% (inactive) in [12].
On to `CC(=O)[C@H]1CC[C@H]2[C@@H]3CC[C@H]4C[C@H](O)CC[C@]4(C)[C@H]3C(=O)C[C@]12C`, for which the compound was called inactive in assay [2], in assay [3], in [6] and in assay [7]. In addition, the Potency result in [4], in [5] and in assay [8] was “inactive” in each case.
For `N#CC(C#N)=Cc1ccc(O)c(O)c1`, the Potency result in assay [1], in assay [4], in assay [5] and in assay [8] was “inactive” in each case. The viability change in assay [1] was -7.57%. The outcome in [2], in assay [3], in [6] and in [10] was inactive.
As to `O=c1[nH]c2ccccc2n1C1CCN(CCCC(c2ccc(F)cc2)c2ccc(F)cc2)CC1`, the result in assay [2], in assay [3], in [6], in [7] and in assay [10] was inactive. For the same compound, the Potency entry in assay [4], in [5], in assay [8], in [13] and in assay [14] was “inactive” each time. Further, the activation was -1.92% (inactive) in assay [11] and 4.7% (inactive) in assay [12].
`CC[C@@H](CO)NC(=O)[C@@H]1C=C2c3cccc4c3c(cn4C)C[C@H]2N(C)C1`: the Potency result in assay [1] and in assay [5] was “inactive” each time. For the same compound, the viability change in assay [1] is -1.92%. Further, the outcome in assay [2], in assay [6] and in [7] was inactive.
For `c1ccc(C2CC2)c(OCC2=NCCN2)c1`, the Potency result in assay [1], in assay [4], in assay [5], in [9] and in [8] was “inactive” throughout. Also, the viability change in assay [1] amounted to 5.58%. Moreover, the compound was classed as inactive in assay [2], in assay [3], in assay [6] and in [10].
On to `Cc1ncc(CNC(=O)N(CCCl)N=O)c(N)n1`, for which the outcome in [2], in assay [3], in assay [6] and in assay [7] was inactive. Moreover, the Potency result in assay [4], in assay [5] and in assay [8] was “inactive” each time.
For the compound `Nc1ccncc1`, the Potency result in assay [1], in assay [4], in assay [5], in [9], in assay [8] and in assay [13] was “inactive” throughout. The viability change in [1] was -2.07%. Moreover, the call in [2], in [3], in [6], in assay [7], in [10] and in assay [15] was inactive. Further, the compound was classed as inactive in [17] and in assay [18]. Besides, in [16], the activation is -4.84% (inactive). The max response in [19] was -23%.
